Measurements published in PubChem BioAssay (EPA / NIEHS).
Results filed as inconclusive are left out. Some compounds were tested as several samples or in several runs, with calls that do not always agree. Active and inactive are the calls of the source. How the source made its calls, unless noted: active means hit-call score of the fitted dose curve at least 0.9, where 1 is the maximum; inactive means score below 0.9.

How the values were obtained:
[1] = CCTE_Shafer_MEA_dev_firing_rate_mean: CCTE's Neural Network Formation Assay for Mean Firing Rate, Shafer Lab (AID 2284031)
Method in brief: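 Primary rat cortical neurons on 48-well MEA plates, exposed from plating day 0 with dosing renewed on DIV 5 and 9. Mean well firing rate over active electrodes, recorded days 5, 7, 9, 12, summarised as trapezoidal AUC.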

[2] = CCTE_Shafer_MEA_dev_per_burst_spike_percent: CCTE's Neural Network Formation Assay for Percent of Spikes in a Burst, Shafer Lab (AID 2284032)
Method in brief: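 Rat primary cortical neurons on 16-electrode MEA wells, dosed from plating day 0 for 12 days with renewal on DIV 5 and 9; spikes-in-bursts percentage averaged over bursting electrodes, collapsed as AUC across days 5, 7, 9, 12; loss direction versus DMSO.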

[3] = CCTE_Shafer_MEA_dev_active_electrodes_number: CCTE's Neural Network Formation Assay for Number of Active Electrodes, Shafer Lab (AID 2284040; active means hit-call score of the fitted dose curve at least 0.9, where 1 is the maximum)
Method in brief: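 Primary rat cortical neurons on 16-electrode MEA wells, exposed from day 0 through day 12 with compound renewed at DIV 5 and 9 feeds. Active electrodes (mean firing ≥5 spikes/min) counted at DIV 5, 7, 9, 12; trapezoidal AUC across days, loss-of-signal versus DMSO.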

[4] = CCTE_Shafer_MEA_dev_burst_rate: CCTE's Neural Network Formation Assay for Burst Rate, Shafer Lab (AID 2284042)
Method in brief: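 Primary rat cortical neurons on PEI-coated 48-well MEA plates (laminin added with cells at plating) (16 electrodes/well), exposed from plating to day 12, dosing renewed at DIV 5 and 9. Burst rate averaged over active electrodes, recorded DIV 5, 7, 9, 12, summarized as AUC; loss versus DMSO.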

[5] = CCTE_Shafer_MEA_dev_bursting_electrodes_number: CCTE's Neural Network Formation Assay for Number of Bursting Electrodes, Shafer Lab (AID 2284043; active means hit-call score of the fitted dose curve at least 0.9, where 1 is the maximum)
Method in brief: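 Primary rat cortical neurons plated on 16-electrode MEA wells, exposed from day 0 with compound renewed at DIV 5 and 9. Electrodes bursting ≥1 burst per 2 min counted on days 5, 7, 9 and 12; trapezoidal AUC across days, fitted for loss versus DMSO.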

[6] = CCTE_Shafer_MEA_dev_per_burst_interspike_interval: CCTE's Neural Network Formation Assay for Burst Interspike Interval, Shafer Lab (AID 2284044);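 further: mean spike spacing inside bursts as AUC over recordings on days 5 7 9 12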
Method in brief: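 Spontaneous activity of maturing rat cortical networks is recorded on DIV 5, 7, 9 and 12 under chronic compound exposure beginning at plating. Endpoint: burst interspike interval well-mean, collapsed into trapezoidal AUC and fitted in the negative direction relative to DMSO.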

[7] = CCTE_Shafer_MEA_dev_burst_duration_mean: CCTE's Neural Network Formation Assay for Mean Burst Duration, Shafer Lab (AID 2284045)
Method in brief: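 Primary rat cortical neurons on 48-well 16-electrode MEA plates, exposed from day 0 with renewal at DIV 5 and 9; spontaneous activity recorded on days 5, 7, 9, 12. Well-mean burst duration across bursting electrodes, collapsed as trapezoidal AUC; DMSO baseline.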

[8] = CCTE_Shafer_MEA_dev_interburst_interval_mean: CCTE's Neural Network Formation Assay for Mean Interburst Interval, Shafer Lab (AID 2284046);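 further: well-mean interburst interval of bursting electrodes as AUC over four recording days; curve fitted for decrease in interburst interval relative to DMSO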
Method in brief: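 Recordings on days 5, 7, 9 and 12 give well-mean interburst interval across actively bursting electrodes, summarized as area under the curve. Cultures: rat cortical neurons, continuous exposure from day 0, compound renewed at feeds; decrease analyzed versus DMSO.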

[9] = CCTE_Shafer_MEA_dev_inter_network_spike_interval_mean: CCTE's Neural Network Formation Assay for Mean Inter-network Spike Interval, Shafer Lab (AID 2284047)
Method in brief: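 Primary rat cortical neurons on 16-electrode MEA wells, exposed from plating day 0 through DIV 12, compound renewed at DIV 5 and 9 media changes. Mean interval between network-spike peaks recorded DIV 5, 7, 9, 12; collapsed as trapezoidal AUC, fitted downward versus DMSO.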

[10] = CCTE_Shafer_MEA_dev_network_spike_number: CCTE's Neural Network Formation Assay for Number of Network Spikes, Shafer Lab (AID 2284048)
Method in brief: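 Primary rat cortical neurons on PEI/laminin 48-well MEA plates, dosed from plating day 0 for 12 days, renewed at DIV 5 and 9. Network spike counts recorded DIV 5, 7, 9, 12, collapsed as trapezoidal AUC; DMSO baseline.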

[11] = CCTE_Shafer_MEA_dev_network_spike_peak: CCTE's Neural Network Formation Assay for Mean Number of Electrodes in Network Spike, Shafer Lab (AID 2284049)
Method in brief: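 Network-spike peak electrode count from recordings on days 5, 7, 9 and 12 was combined as trapezoidal area under the curve. Rat cortical cultures were treated continuously from plating, with compound renewed at each feed (DIV 5, 9); fits versus DMSO.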

[12] = CCTE_Shafer_MEA_dev_spike_duration_mean: CCTE's Neural Network Formation Assay for Mean Spike Duration, Shafer Lab (AID 2284051);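 further: mean network spike duration pooled as area under curve over DIV 5 to 12 recordings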
Method in brief: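 Primary rat cortical neurons on 16-electrode MEA wells (PEI-coated, laminin in plating drop), exposed from plating through DIV 12 with compound renewed at DIV 5 and 9. Mean network-spike duration recorded DIV 5, 7, 9, 12; trapezoidal AUC across days, DMSO baseline.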

[13] = CCTE_Shafer_MEA_dev_per_network_spike_spike_number_mean: CCTE's Neural Network Formation Assay for Mean Number of Spikes in a Network Spike, Shafer Lab (AID 2284053)
Method in brief: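 Primary rat cortical neurons on 48-well, 16-electrode MEA plates were exposed from plating to DIV 12, with dosing renewed on DIV 5 and 9. Spikes per network spike (0.05 s peak window) were recorded on DIV 5, 7, 9 and 12 and collapsed as trapezoidal AUC versus DMSO.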

[14] = CCTE_Shafer_MEA_dev_per_network_spike_spike_percent: CCTE's Neural Network Formation Assay for Percent of Spikes in a Network Spike, Shafer Lab (AID 2284054)
Method in brief: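 Rat primary cortical neurons were grown on 48-well MEA plates (16 electrodes/well), exposed from plating day 0 through day 12, with treatment renewed on DIV 5 and 9. Percent of spikes within 0.05 s network-spike peaks was measured, summarised as AUC across days 5, 7, 9, 12.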

[15] = CCTE_Shafer_MEA_dev_LDH: CCTE's Lactate Dehydrogenase Assay for Cytotoxicity in the Neural Network Formation Assay, Shafer Lab (AID 2284068; active means hit-call score of the fitted dose curve at least 0.9, where 1 is the maximum;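 further: exposure for twelve days from plating with re-dosing on DIV 5 and 9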)
Method in brief: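 Primary rat cortical neurons were plated on PEI/laminin MEA plates and exposed from day 0 for twelve days, with compound renewed at DIV 5 and 9. Cytotoxicity was determined by spectrophotometric LDH assay relative to DMSO.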

[16] = CCTE_Shafer_MEA_dev_AB: CCTE's Alamar Blue Assay for Cytotoxicity in the Neural Network Formation Assay, Shafer Lab (AID 2284083; active means hit-call score of the fitted dose curve at least 0.9, where 1 is the maximum;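 further: twelve days of exposure from plating with re-dosing on DIV 5 and 9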)
Method in brief: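 Primary rat cortical neurons on PEI-coated 48-well MEA plates, 1.5 x 10^5 cells/well in laminin drop; compound exposure from day 0 of plating for twelve days, renewed at medium changes on DIV 5 and 9. Viability read as resazurin reduction by fluorescence, relative to DMSO.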

[17] = CCTE_Shafer_MEA_dev_mutual_information_norm: CCTE's Neural Network Formation Assay for Mutual Information Normalization, Shafer Lab (AID 2284091)
Method in brief: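 Primary rat cortical neurons on PEI-coated 48-well MEA plates, 1.5 x 10^5 cells/well, exposed from day 0 through day 12 with re-dosing at DIV 5 and 9. Mutual information between electrodes recorded days 5, 7, 9, 12; trapezoidal AUC, loss-of-signal fit versus DMSO.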

[18] = UKN2_HCS_IMR90_neural_migration: University of Konstanz (UKN) Leist Lab Neural Crest Cell Migration Assay in human induced IMR90 Pluripotent Stem Cells (UKN2) (AID 2284204); conditions: actives raise or lower the signal
Method in brief: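 iPSC-derived IMR90 neural crest cells seeded around stoppers on PLO/laminin/fibronectin; migration started in N2-S medium with EGF/FGF, compounds added after 24 h for 24 h. Migration into cell-free area imaged after calcein-AM/Hoechst staining; bidirectional fit versus DMSO.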

[19] = IUF_NPC1b_proliferation_BrdU_72hr: Leibniz Research Institute for Environmental Medicine (IUF) 72-hour Neural Progenitor Cell Bromodeoxyuridine (BrdU) Proliferation Assay (NPC1b) (AID 2284207)
Method in brief: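 BrdU luminescence ELISA quantified DNA synthesis over the last 16 h of a 72 h exposure, fitted against DMSO. Primary hNPC spheres from gestational week 16-19 cortex grown with EGF/FGF at 37C, pH 7.2-7.6.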

[20] = IUF_NPC1a_proliferation_area_72hr: Leibniz Research Institute for Environmental Medicine (IUF) 72-hour Neural Progenitor Cell Proliferation Area Assay (NPC1a) (AID 2284208)
Method in brief: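 Measured in 3D suspension: each well held one primary hNPC sphere grown with EGF and FGF at pH 7.2-7.6. Compound stayed on for 72 h, then area was imaged; spheres lacking growth factors defined reduced proliferation.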

[21] = IUF_NPC1_viability_72hr: Viability Assessment at 72 hours in the Leibniz Research Institute for Environmental Medicine (IUF) Neural Progenitor Cell Proliferation Assay (NPC1) (AID 2284209)
Method in brief: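 Single spheres (0.25-0.35 mm) of human fetal cortex-derived neural progenitor cells were grown in proliferation medium with EGF and FGF at 37C and 5% CO2. They were exposed for 72 h without renewal, and viability was read by alamar blue resorufin fluorescence.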

[22] = CCTE_Mundy_HCI_Cortical_Synap_Neur_Matur_NeuriteSpotCountPerNeuriteLength: CCTE's Synaptogenesis and Neurite Maturation Assay in rat cortical cells for Neurite Spot Count per Neurite Length, Mundy Lab (AID 2284210)
Method in brief: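 Rat primary cortical cultures, AraC added at DIV 5 to suppress glia; chemical exposure from DIV 7 to DIV 12. Fixed cells stained for MAP2 and synaptophysin plus Hoechst; synaptophysin puncta per neurite length quantified by high-content imaging, relative to DMSO.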

[23] = CCTE_Mundy_HCI_Cortical_Synap_Neur_Matur_BPCount: CCTE's Synaptogenesis and Neurite Maturation Assay in rat cortical cells for Branch Point Count, Mundy Lab (AID 2284211)
Method in brief: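 Rat primary cortical cultures, AraC added DIV 5; chemicals dosed DIV 7 through DIV 12. Fixed cells stained for MAP2, synaptophysin and Hoechst; neurite branch points counted by automated high-content imaging, fitted relative to DMSO.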

CCCCCC=C(C)C(CC)CCO (centres undefined)
outcome [1]: inactive
outcome [2]: inactive
outcome [3]: inactive
outcome [4]: inactive
outcome [5]: inactive
outcome [6]: inactive
outcome [7]: inactive
outcome [8]: inactive
outcome [9]: inactive
outcome [10]: inactive
outcome [11]: inactive
outcome [12]: inactive
outcome [13]: inactive
AC50 [14]: 5 µM (active)
outcome [14]: inactive
outcome [15]: inactive
outcome [16]: inactive
outcome [17]: inactive
outcome [18]: inactive
outcome [19]: inactive
outcome [20]: inactive
outcome [21]: inactive
outcome [22]: inactive
outcome [23]: inactive
